Screening data: PubChem, National Center for Advancing Translational Sciences (NCATS)
Marburg entry: inhibitors of Marburg virus binding or entry into cells | Marburg virus pseudotype entry/binding inhibition, cell-based | Potency, µM (top dose mostly 49.2 µM), inactives show top-dose activity change, negative = inhibition, usual class: inhibitors | 18,000 compounds, 6.5% hits | AID 720532
LASV entry inh: blocks Lassa virus binding or cell entry. Potency, µM (doses to about 49.2 µM), for the others: at the top dose activity change, negative = inhibition, actives largely listed as inhibitors. AID 720533. Lassa virus pseudotyped entry inhibition, cell-based qHTS. 18,000 compounds, 4.1% hits
The depositor's hits bear a star; ? = inconclusive; / = no result given; ! = not confirmed by another sample; [ ] = dose if it differs, or a comment. The list is not random: actives were taken first. Their share in the collection is about 8.6%. Calls follow the shape of the full dose curve; tested in HEK293 cells. % is scaled to controls: 0 for no effect and ±100 for the full control effect; potency is read from the fitted curve at half-maximal effect.

SMILES | Marburg entry | LASV entry inh
CN1[C@@H]2CC[C@H]1CC(OC(c1ccccc1)c1ccccc1)C2 (some centres undefined) | 12.6µM* | 14.1µM*
CC(C)=CCCC(C)=CCN1C(=O)[C@@]2(C[C@@H](C)C[C@@H](C)O2)c2ccccc21 | -6.8%[8.59 µM] | -22.2%[8.59 µM]
Cc1ccc(C(=O)NC2CCCCC2)cc1-c1ccc(C(=O)NCC2CC2)cc1 | -1.1% | /
C=C(C)[C@H]1O[C@H]2CC[C@@]3(C)[C@@](O)(CC[C@H]4[C@@H]5OC(C)(C)[C@H]6C[C@@H]7C(=C)Cc8c(Cl)cc9[nH]c(c5c9c8[C@@]76O)[C@@]43C)[C@]23O[C@@H]3[C@H]1O | ? | 25.1µM*
CCN1C(=O)NC(c2ccco2)C(C(C)=O)=C1C (centres undefined) | 25.6%[8.59 µM] | -15.8%[8.59 µM]
O=C(N/N=C\c1ccccc1O)c1ccccc1O | 7.08µM* | 7.94µM*
CCCCCCCc1cc2ccccc2c2c(C(=O)OC)c(-c3ccccc3)c(C(=O)OC)n12 | ? | -1.1%[8.59 µM]
O=S1(=O)c2ccc(Br)cc2N2CCC[C@@H]2CN1Cc1ccc(Cl)cc1 | ? | 0.9%
CCN(CC)CCNC(=O)c1cnn(-c2ncc3c(n2)-c2ccc(OC)cc2CC3)c1C | 12.6µM* | ?
O=c1c(O)c(-c2ccccc2)oc2cc(O)cc(O)c12 | 34.8% | 12.8%
CC1=C(/C=C/C(C)=C/C=C/C(C)=C/C=C/C=C(C)/C=C/C=C(C)/C=C/C(=O)[C@]2(C)CC(O)CC2(C)C)C(C)(C)CC(O)C1 (some centres undefined) | 8.1% | 5.8%
CC1(C)C(=O)C=C[C@@]2(C)C1CC(O)[C@]1(C)C2CC[C@@]2(C)C(c3ccoc3)OC(=O)C3O[C@]312 (some centres undefined) | 12.6µM* | ?
CCN(CCO)CCCC(C)Nc1ccnc2cc(Cl)ccc12 (centres undefined) | 1.26µM* | -17.1%
Cc1cc2c(c(=O)o1)[C@H]1O[C@](CCCCN3C(=O)c4ccccc4C3=O)(Cc3cc(C#N)ccc31)O2 | 39.1%[8.59 µM] | 9.4%[8.59 µM]
CC(C)=CCC1=C(O)c2ccccc2C(=O)C1=O | 5.01µM* | ?
COC(=O)[C@]1(C)C=C[C@@H](C)[C@H](c2ccccc2Br)N1C(=O)C(F)(F)F | -15.2%[8.59 µM] | /
C[C@H]1CCCC(=O)CCC/C=C/c2c(O)cc(O)cc2C(=O)O1 | -29.9% | -15.7%
O[C@H]1CN(CC2CCCCC2)[C@@H](c2ccc(Cl)cc2)C[C@H]1n1cc(-c2ccc(F)cc2)nn1 | ? | -6.9%
CC(CCN1CCCc2nc(C)c(C)cc21)=NO[C@H](C)c1cn([C@@H]2COC[C@@H]2O)nn1 | 7.3%[8.59 µM] | /
Clc1ccc(C2(Cn3cncn3)OCCO2)c(Cl)c1 | -10.2% | -19.3%
O=C1OC2(CCCCC2)CC2=C1[C@H]1O[C@](CCCCN3C(=O)c4ccccc4C3=O)(Cc3ccccc31)O2 | ? | -20.7%[8.59 µM]
COc1cc(N)c(Cl)cc1C(=O)OCCN1CCCCC1 | -16.6% | 4.9%
COc1ccc(C=CC2=C[C@]3(C)C[C@]2(C)[C@H](c2ccc(OC)cc2)CC3=O)cc1 | 3.8%[8.59 µM] | 5.2%[8.59 µM]
CCN1C(=NCc2ccccc2)N[C@@H](CCc2ccccc2)[C@H](C(=O)OC)[C@H]1C | -18.2%[8.59 µM] | -6.8%[8.59 µM]
COc1cccc([C@H]2Oc3ccc(OC)cc3C(=NOC[C@@H](O)COCc3ccco3)[C@H]2O)c1 | ? | 10.2%[8.59 µM]
SMILES | Marburg entry | LASV entry inh
CC[C@H]1OC(=O)[C@H](C)[C@@H](O[C@H]2C[C@@](C)(OC)[C@@H](O)[C@H](C)O2)[C@H](C)[C@@H](O[C@@H]2O[C@H](C)C[C@H](N(C)C)[C@H]2O)[C@](C)(O)C[C@@H](C)CN(C)[C@H](C)[C@@H](O)[C@]1(C)O | 2.82µM* | ?
OC[C@H]1O[C@@H](n2cnc3c(=S)nc[nH]c32)[C@H](O)[C@@H]1O | 7.94µM* | 6.31µM*
CCCCCc1cc(O)c2c(c1)OC(C)(C)[C@@H]1CCC(C)=C[C@@H]21 | -23.0% | 35.5µM*
N#Cc1ccc2c(c1)C[C@]1(CCCCN3C(=O)c4ccccc4C3=O)Oc3c(c(=O)oc4ccc(F)cc34)[C@@H]2O1 | -26.1%[8.59 µM] | -23.8%[8.59 µM]
COC(=O)/C(C)=C\CC12OC(C)(C)C3CC(C=C4C(=O)c5c(OC)c6c(c(CC=C(C)C)c5OC431)OC(C)(CCC=C(C)C)C=C6)C2=O (centres undefined) | 2.82µM* | 4.47µM*
CCCCCC(=O)N1C[C@H](n2cc(C3CC3)nn2)[C@@H](O)C[C@H]1c1ccccc1 | 22.8% | -16.7%
Oc1[nH]c2ccccc2c1C=Nc1ccc(-n2cncn2)cc1 | -31.6% | -74.7%
COC1=C[C@H](C(=O)N2CCCC2)[C@H](C)[C@@H](c2ccccc2)CC1=O | 2.0%[8.59 µM] | -11.0%[8.59 µM]
COc1ccc(CN2CCC3(CCC(CNC(=O)C4CCCO4)O3)CC2)c(C)c1C (centres undefined) | 1.26µM* | -10.3%
CS(=O)(=O)CCNCc1cc(-c2cc3c(Nc4ccc(OCc5cccc(F)c5)c(Cl)c4)ncnc3s2)cs1 | ? | -69.3%
CC(C)C[C@H](CO)NS(=O)(=O)c1cccc(Cl)c1F | 84.8% | 6.3%
COc1cccc([C@@H]2[C@@H](C)CC[C@@H]3C(=O)NC[C@H](O)CN32)c1 | -11.0%[8.59 µM] | -5.2%[8.59 µM]
COC(=O)Nc1nc2ccc(Oc3ccc(NC(=O)Nc4cc(C(F)(F)F)ccc4F)cc3)cc2s1 | ? | 6.2%
CCCCCCCCc1ccc(-c2ccc(C(=O)O)cc2)cc1 | -0.9% | 9.5%
CN1CC[C@@]2(c3cccc(O)c3)Cc3nc4ccccc4cc3C[C@H]2C1 | 17.8µM* | -3.8%
COc1cc(C)c(NC(=O)CN(C)C)cc1Nc1nc(Nc2cccc(F)c2C(N)=O)c2cc[nH]c2n1 | 0.791µM* | ?
S=c1nc[nH]c2nc[nH]c12 | 12.6µM* | 14.1µM*
CN1[C@@H]2CC[C@H]1CC(O[C@@H](c1ccccc1)c1ccc(Cl)cc1)C2 (some centres undefined) | 4.47µM* | 10µM*
C=CC[C@](C)(O)c1ccccc1 | -14.9% | 0.75µM*!
CC(=O)Oc1c(-c2ccccc2)oc2c(CC=C(C)C)c3c(c(OC(C)=O)c2c1=O)C=CC(C)(C)O3 | 1.1% | 0.8%
CC(O)C(C)OC(=O)[C@@H]1C[C@@H]2c3cccc4c3c(cn4C(C)C)C[C@H]2N(C)C1 (some centres undefined) | 12.6% | ?
COC(=O)C1=C2CCO[C@@H]2[C@H]2[C@@H](C)[C@H](OC)c3ccccc3[C@H]12 | 0.4%[8.59 µM] | -23.7%[8.59 µM]
O=C(c1n[nH]c2c1CCCC2)N1CCOc2ccc(C(O)C3CCCCC3)cc2C1 (centres undefined) | 11.2µM* | 8.91µM*
CC(C)CON=C1C[C@@H](O)[C@@H](O)[C@@H]2[C@H]3C(=O)N(Cc4ccc5c(c4)OCO5)C(=O)[C@@H]3CC[C@@H]12 | -29.9%[8.59 µM] | 8.0%[8.59 µM]
CC(CCC(=O)OC[C@H]1O[C@H](C#Cc2ccccc2)C=C[C@H]1Oc1ccc(C)cc1)=NO[C@H](C)c1cn([C@@H]2COC[C@@H]2O)nn1 | 0.1%[8.59 µM] | /
SMILES | Marburg entry | LASV entry inh
CC[N+](CC)(CCCNC1=CC(=O)C(NCCC[N+](CC)(CC)Cc2ccccc2)=CC1=O)Cc1ccccc1 | 0.7% | -0.9%
CC(C)C[C@@H](C=O)NC(=O)[C@H](CC(C)C)NC(=O)[C@H](CC(C)C)NC(=O)OCc1ccccc1 | ? | 3.55µM*
COc1cccc(CN2CCCC(c3nc(-c4ccncc4)ncc3-c3ccccc3)C2)c1O (centres undefined) | 11.2µM* | -29.8%
C=C1C(=O)OC2C1CC/C(C)=C/CCC1(C)OC21 (centres undefined) | ? | 11.2µM*
C=C1CCC(O)C/C1=C/C=C1\CCC[C@@]2(C)C(C(C)/C=C/C(C)C(C)C)CC[C@@H]12 (some centres undefined) | -29.4% | -21.7%
C[C@H]1CC[C@H]2C(=O)N(Cc3cccc([N+](=O)[O-])c3)C[C@H](O)CN2[C@H]1c1cccc(Br)c1 | -15.8%[8.59 µM] | 7.8%[8.59 µM]
CCCCCCCCCC(=O)O | 1.6% | -5.1%
